Assay results taken from PubChem BioAssay (NCATS).
Inconclusive results are not listed. The source made the active and inactive calls. The call rests on the fitted dose curve; in most records, active means well fitted inhibition curve with a large enough effect; inconclusive means small, poorly fitted or top-dose-only effect; inactive means flat fitted curve, though single readings scatter.

biological target: Ubiquitin carboxyl-terminal hydrolase 1 (Homo sapiens) (UniProt O94782); assay: Inhibitors of USP1/UAF1: Pilot qHTS (AID 504865); details: purified USP1/UAF1, Ub-rhodamine cleavage fluorescence; series mostly up to 114 µM; activity change, negative = inhibition: at the top concentration; further: nearly all actives have a fitted effect of over 35% in size;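 on activity change, negative = inhibition: rhodamine fluorescence freed from ubiquitin-rhodamine substrate followed over time; top concentration of the series differs between compounds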
Sequence (O94782 whole entry, looked up): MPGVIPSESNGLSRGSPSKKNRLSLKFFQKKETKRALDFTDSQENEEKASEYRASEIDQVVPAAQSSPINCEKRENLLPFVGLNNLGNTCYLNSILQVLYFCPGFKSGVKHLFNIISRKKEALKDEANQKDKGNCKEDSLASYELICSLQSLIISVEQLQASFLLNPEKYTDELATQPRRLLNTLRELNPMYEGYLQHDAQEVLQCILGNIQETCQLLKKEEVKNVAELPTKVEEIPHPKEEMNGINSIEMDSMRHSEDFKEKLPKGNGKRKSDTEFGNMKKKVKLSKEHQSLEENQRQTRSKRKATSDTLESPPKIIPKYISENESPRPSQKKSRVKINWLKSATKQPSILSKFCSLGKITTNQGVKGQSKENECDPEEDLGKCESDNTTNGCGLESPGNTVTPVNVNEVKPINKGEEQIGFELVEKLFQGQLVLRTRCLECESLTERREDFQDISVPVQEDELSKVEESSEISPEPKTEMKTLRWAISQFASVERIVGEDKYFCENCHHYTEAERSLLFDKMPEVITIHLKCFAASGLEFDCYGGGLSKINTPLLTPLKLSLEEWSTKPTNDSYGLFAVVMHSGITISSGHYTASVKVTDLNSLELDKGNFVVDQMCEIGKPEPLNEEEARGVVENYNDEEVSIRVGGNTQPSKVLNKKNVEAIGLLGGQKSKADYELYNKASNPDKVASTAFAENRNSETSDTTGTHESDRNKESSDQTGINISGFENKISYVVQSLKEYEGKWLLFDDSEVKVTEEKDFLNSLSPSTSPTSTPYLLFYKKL
In short: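 Kinetic fluorescence assay: 1nM USP1/UAF1, 15 min compound preincubation, then 150nM Ub-Rho; 480/540 nm.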
On the % scale 0 is the no-effect control and ±100 the full control effect; potency means the concentration at half of the fitted maximal effect.

SMILES | activity change, negative = inhibition | Potency
Oc1ccc(Cl)c2c1CCC2 | -14.5% (inactive) | 
CC1(O)CCC(C(C)(C)O)CC1 (stereo not drawn) | -9.87% (inactive) | 
CN=C1C=CC(=C(c2ccc(N(C)C)cc2)c2ccc(N(C)C)cc2)C=C1 |  | 20 µM (active)
NC(=O)[C@H]1O[C@@H](O)[C@H](O)[C@@H](O)[C@@H]1O | -0.256% (inactive) | 
CNC(=O)C[C@@H](N)C(=O)N[C@@H](C(=O)N[C@@H]1C(=O)N2[C@@H]1SC(C)(C)[C@@H]2C(=O)O)c1ccc(O)cc1 | 1.41% (inactive) | 
NC(N)=NCC1COc2ccccc2O1 (stereo not drawn) | -3.37% (inactive) | 
CCCCC[C@H](O)/C=C/[C@H]1[C@H](O)CC(=O)[C@@H]1C/C=C\CCCC(=O)O | -1.9% (inactive) | 
COc1ccc2c(=O)c(C)c(-c3ccccc3)oc2c1CN(C)C | -7.13% (inactive) | 
O=C(O)[C@H]1CN(C/C=C/P(=O)(O)O)CCN1 | -5.98% (inactive) | 
CCCCCCCCCCCC(=O)N(CCO)CCO | -14.5% (inactive) | 
CCOC(=O)Cc1ccc(-c2ccccc2)cc1 | 0.706% (inactive) | 
CCCCCCCCCCCCCC(=O)OCC(COP(=O)([O-])OCC[N+](C)(C)C)OC(=O)CCCCCCCCCCCCC (stereo not drawn) | -2.16% (inactive) | 
O=C1c2ccccc2C(=O)C1c1ccc(F)cc1 | -7.49% (inactive) | 
CC(C)Cc1ccc([C@@H](C)C(=O)NS(C)(=O)=O)cc1 | -13.7% (inactive) | 
CC(O)CN(C)C (stereo not drawn) | -7.91% (inactive) | 
NCC[C@H](O)C(=O)N[C@@H]1C[C@H](N)[C@@H](O[C@H]2O[C@H](CN)CC[C@H]2N)[C@H](O)[C@H]1O[C@H]1O[C@H](CO)[C@@H](O)[C@H](N)[C@H]1O | -0.311% (inactive) | 
C=CCN1CCCC1CNC(=O)c1cc(S(N)(=O)=O)cc(OC)c1OC (stereo not drawn) | -0.641% (inactive) | 
O=P(O)(O)CP(=O)(O)O | -1.44% (inactive) | 
